These results are taken from PubChem BioAssay AID364 (The Scripps Research Institute Molecular Screening Center, 2006).

Each structure is given as a SMILES string. About 50 (2%) of roughly 3,300 compounds were called active.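 The calls were made as follows: active = concentration giving half-maximal inhibition at or below 20 micromolar; inactive = half-maximal concentration above 20 micromolar, or not dose tested.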 Only a sample is shown. Measured potencies and affinities stand elsewhere.

The assay can be described thus: cytotoxicity toward Jurkat T cells, primary screen, cell-based, Jurkat E6.1, NIH starter set (AID 364).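 Also: 100% = cells treated with 4 µM doxorubicin.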 The following applies: Jurkat E6.1 viability, ATP luminescence, 48 h; at 4 µM; active compounds read high.
Usually inhibition stands for the drop in the measured response relative to a control, in per cent. For the compound `CN1CCN(c2c3c(c(C#N)c4nc5ccccc5n24)CCCC3)CC1`, the inhibition is 4.7% (inactive).

In the case of `CCOC(=O)C1Cc2c([nH]c3ccccc23)C(C)N1` (centres undefined), the inhibition was -10.3% (inactive). Consider `Cc1cc(NC(CC(C)C)C(=O)O)nc(Cc2ccccc2)n1` (centres undefined), for which the inhibition is 0.4% (inactive). As for `CC1(C2(O)CC(c3ccccc3)ON2)CCCCC1` (centres undefined), the figure is 13.9% (inactive).

Turning to `CC1CN(C2CCN(S(=O)(=O)c3ccccc3)CC2)CC(C)O1` (centres undefined), the inhibition was 7.8% (inactive). On to `C(=N\n1cnnc1)/c1ccccn1`, for which the inhibition is -0.2% (inactive). For `Cc1cc(-c2cc(-c3ccc(Cl)cc3)nc(N)c2C#N)co1` the value was 7.7% (inactive); for `CCOC(=O)CC(=O)CSc1nc(N)c(C#N)c(-c2ccc(Cl)cc2)c1C#N`, 9.6% (inactive); for `CC(=O)c1c(OCC(=O)O)ccc2c(C)cc(=O)oc12`, 6.9% (inactive). For `c1ccc(CN2CCN(c3ncnc4c3[nH]c3ccccc34)CC2)cc1` the value was 28.5% (inactive). On to `c1ccc2c(c1)[nH]c1c(N3CCSCC3)ncnc12`, for which the inhibition is 29.6% (inactive). As for `Cc1cc(=O)oc(C)c1C(=O)N1CCN(C)CC1`, the figure is -1% (inactive); as for `CN(C)CCCN1C(=O)C(O)=C(C(=O)c2cc3ccccc3o2)C1c1ccccc1` (centres undefined), 0% (inactive). For `Nc1ccc2oc3ncccc3c(=O)c2c1` the value was -1.7% (inactive); for `CC(C)Oc1ccc(/C(O)=C2/C(=O)C(=O)N(CCN(C)C)C2c2ccco2)cc1` (centres undefined), 5.7% (inactive). For `COc1ccc2[nH]c3c(N4CCN(Cc5ccc6c(c5)OCO6)CC4)ncnc3c2c1` the value was -0.5% (inactive); for `COc1cccc(N2CCN(c3ncnc4c3[nH]c3ccccc34)CC2C)c1` (centres undefined), 22.3% (inactive). For `Cc1ccc2[nH]c3c(N4CCN(Cc5ccc6c(c5)OCO6)CC4)ncnc3c2c1`, the inhibition is 18.7% (inactive). Turning to `Fc1ccc2[nH]c3c(N4CCN(c5ccccc5)CC4)ncnc3c2c1`, the inhibition is 28.7% (inactive). For `N#CCCSCc1ccc(OCC(=O)O)cc1` the value was -5.7% (inactive).

Consider `CCn1cc(C(=O)NCc2ccco2)c(=O)c2cc(F)c(N3CCN(C(=O)c4ccco4)CC3)cc21`, for which the inhibition is 7.2% (inactive).

As to `Cc1cc(C)n(C(=O)CNC(=O)c2cccs2)n1`, the inhibition was 2.3% (inactive).

For the compound `COc1ccccc1NC(=O)C1=C(C)NC(SCC(=O)c2ccc(C)cc2)=C(C#N)C1c1ccco1` (centres undefined), the inhibition was -6.6% (inactive). As for `N#CC1=C(SCc2ccccc2)NC2=C(C(=O)CCC2)C1c1ccc2c(c1)OCO2` (centres undefined), the figure is 13.1% (inactive); as for `CCN(CC)C(=O)CSC1=C(C#N)C(c2ccco2)C(C(=O)OCCOC)=C(C)N1` (centres undefined), -2.1% (inactive).

For the compound `COCCOC(=O)C1=C(C)NC(SCC(=O)NC(C)(C)C)=C(C#N)C1c1ccco1` (centres undefined), the inhibition was 9.1% (inactive). As for `CCCCc1ccc(NC(=O)CSC2=C(C#N)C(c3ccco3)C3=C(CCCC3=O)N2)cc1` (centres undefined), the figure is -2.5% (inactive); as for `CCc1ccccc1NC(=O)CSC1=C(C#N)C(c2ccc(O)c(OC)c2)C2=C(CCCC2=O)N1` (centres undefined), -3.3% (inactive); as for `Cc1ccc(NC(=O)CSC2=C(C#N)C(c3ccco3)C3=C(CCCC3=O)N2)cc1` (centres undefined), 6.6% (inactive). Take `CCc1ccc(NC(=O)CSC2=C(C#N)C(c3ccco3)C3=C(CCCC3=O)N2)cc1` (centres undefined): the inhibition is 3.5% (inactive).

Consider `Cc1cc(CCC(=O)O)c(C)cc1CCC(=O)O`, for which the inhibition was -4.4% (inactive). `NS(=O)(=O)c1ccc(-c2ccc(C=NC3CCS(=O)(=O)C3)o2)cc1` (centres undefined): the inhibition is 10.2% (inactive).

Consider `O=C(C1CCCCC1)N1CCCn2c1nc1ccccc12`, for which the inhibition is 1.8% (inactive). As for `O=C1C2CC=C(Cl)CC2C(=O)N1CNc1ccccn1` (centres undefined), the figure is -4.2% (inactive); as for `CCCOc1ccc(N2C(=O)CC(N(CCC)C(=O)CCC(=O)O)C2=O)cc1` (centres undefined), -0.8% (inactive). For `COc1cccc(/C(O)=C2/C(=O)C(=O)N(CCN(C)C)C2c2ccc(Br)cc2)c1` (centres undefined) the value was -1.9% (inactive); for `CCOc1ccc(Br)cc1CC(=O)O`, 13.6% (inactive); for `O=C(C(c1ccccc1)N1CCOCC1)N1CCOCC1` (centres undefined), -13.4% (inactive). For `Cc1cc2c(c(=O)n1Cc1ccccn1)C(c1ccc3c(c1)OCO3)C(C#N)=C(N)O2` (centres undefined) the value was -0.2% (inactive); for `CCCCCOc1ccc(Cl)cc1CN1CCOCC1`, -0.4% (inactive); for `COc1cccc(C2/C(=C(\O)c3ccc(OC)c(OC)c3)C(=O)C(=O)N2c2cc(C)on2)c1` (centres undefined), -14.4% (inactive). Turning to `Cc1cc(C)nc(N(C#N)S(=O)(=O)c2ccccc2Cl)n1`, the inhibition is 1% (inactive).

Turning to `COc1ccc(OC)c(NC(=O)CSC2=C(C#N)C(c3ccco3)C3=C(CCCC3=O)N2)c1` (centres undefined), the inhibition is 4.8% (inactive). For `COc1ccc(NC(=O)CSC2=C(C#N)C(c3ccco3)C3=C(CCCC3=O)N2)c(OC)c1` (centres undefined) the value was 1.6% (inactive); for `Cc1c(N2C(=O)SC(CC(=O)O)C2=O)c(=O)n(-c2ccccc2)n1C` (centres undefined), -2.7% (inactive); for `CC(=O)C1(C)OC(N)=C(C#N)C(c2ccccc2)C1(C#N)C#N` (centres undefined), 5.6% (inactive).

On to `COc1ccc(N2C(=O)C3C(C2=O)C2C=CC3C23CC3)c(OC)c1` (centres undefined), for which the inhibition is 0.8% (inactive).

As to `COc1ccccc1NC(=O)Nc1nnc(C(C)C)s1`, the inhibition is 9.4% (inactive).

For the compound `c1ccc(-c2nnc3n2N=C(c2ccc4c(c2)OCO4)CS3)nc1`, the inhibition was -6.9% (inactive). In the case of `COc1ccc(OC)c(C2=Nn3c(nnc3C3CCCCC3)SC2)c1`, the inhibition is 5.2% (inactive). For `CC(=O)[C@H]1[C@@H]2C(=O)N(c3cccc(Cl)c3)C(=O)[C@@H]2[C@H]2c3ccccc3C=CN21` the value was -1.9% (inactive); for `CCOC(=O)CNS(=O)(=O)c1cc(-c2nn(C)c(=O)c3ccccc23)ccc1C`, 1.1% (inactive); for `C=C(C)CC1N(c2cccc(OC)c2)C(=O)[C@@H]2C(C(=O)O)[C@H]3C=C[C@@]12O3` (some centres undefined), 5.9% (inactive). For `CCCCOc1ccc(C(=O)Nc2ccc(N3CCN(C(C)=O)CC3)cc2)cc1` the value was 6.7% (inactive); for `COc1ccc(C(=O)CSC2=C(C#N)C3(CCCCC3)C(C#N)=C(N)N2)cc1`, 4.2% (inactive). As for `N#CC1=C(N)NC(SCc2ccc(Cl)cc2)=C(C#N)C12CCCCC2`, the figure is 7.9% (inactive); as for `Cc1csc(SCCn2c(Br)nc3c2c(=O)[nH]c(=O)n3C)n1`, -4.7% (inactive). With `N#CC1=C(N)C(C#N)(C#N)[C@H](c2ccncc2)[C@H]2CN(C(=O)OCc3ccccc3)CC=C12`, the inhibition is 2.4% (inactive). For `O=C(CSc1nnc(-c2ccco2)c(-c2ccco2)n1)Nc1ccccc1` the value was 0.1% (inactive); for `COCCOC(=O)c1c(C)nc(SCC(=O)Nc2ccc(C)cc2)c(C#N)c1-c1ccco1`, 13.5% (inactive). For `C=CCN(C)CCCNC(=O)/C=N/O` the value was 2.4% (inactive); for `CN(CCOC(=O)c1ccc2c(c1)OCCO2)Cc1ccccc1`, -9.3% (inactive). For `O=C(CC(c1ccco1)S(=O)(=O)c1ccccc1)c1ccc(F)cc1` (centres undefined) the value was -1% (inactive); for `COc1cc(-c2nn3c(-c4cccnc4)nnc3s2)cc(OC)c1OC`, 3.2% (inactive); for `c1cncc(-c2nnc3sc(-c4ccco4)nn23)c1`, 7.6% (inactive). As for `Cc1c(NS(=O)(=O)c2cccc3nsnc23)c(=O)n(-c2ccccc2)n1C`, the inhibition was -5.3% (inactive). As for `CCN(CC)CCN1C(=O)C(O)=C(C(C)=O)C1c1ccc(OC)c(OC)c1` (centres undefined), the figure is -15.9% (inactive). On to `Cc1ccc2cc(CNC(C)(C)C)c(=O)[nH]c2c1`, for which the inhibition was 7.6% (inactive). As for `Cn1c(=O)cc(NCc2ccccc2)[nH]c1=O`, the inhibition is -8.6% (inactive). In the case of `CCc1c(C)c(C#N)c2nc3ccccc3n2c1-n1nc(C)cc1C`, the inhibition is -5.3% (inactive). As for `COCc1cc(C)nc(SCC(=O)Nc2ccc(C)c(C)c2)c1C#N`, the figure is -5.4% (inactive); as for `CCc1nc2c(sc3nc(N4CCOCC4)c4c(c32)CC(C)(C)OC4)c(=O)o1`, -2% (inactive). For `CN(C)CCCN1C(=O)C(=O)/C(=C(/O)c2ccccc2)C1c1ccccn1` (centres undefined) the value was 8.4% (inactive); for `COc1ccc(C2=Nn3c(nnc3-c3cccnc3)SC2)cc1OC`, -8.2% (inactive). As for `Cc1cccc(-c2nnc3n2N=C(c2ccccc2)CS3)c1`, the figure is 13.9% (inactive); as for `COc1ccc(OC)c(C2=Nn3c(nnc3-c3ccco3)SC2)c1`, -10.8% (inactive). In the case of `CCOc1ccc(-c2nnc3sc(-c4ccccc4OC)nn23)cc1`, the inhibition is 1.2% (inactive). Take `CCOc1ccc(C2=Nn3c(nnc3-c3ccccn3)SC2)cc1`: the inhibition is 2.6% (inactive).

Consider `COc1ccc(C2=Nn3c(nnc3-c3ccccn3)SC2)cc1OC`, for which the inhibition is 2.3% (inactive). `CCOc1ccc(C2=Nn3c(nnc3-c3cccnc3)SC2)cc1`: the inhibition is 2.1% (inactive).

As to `c1ccc(C2=Nn3c(nnc3-c3ccccn3)SC2)cc1`, the inhibition was -9.2% (inactive).

For `CC1(C)CC(=O)C2=C(C1)N(CC1CCCO1)C(=O)C2(O)C(F)(F)F` (centres undefined), the inhibition is 7.7% (inactive).

As to `COc1ccc(-c2nc3n(n2)C(=O)CC(c2ccco2)S3)cc1` (centres undefined), the inhibition was -1.6% (inactive).

As to `Cc1cc(NCC2CCCO2)n2c(nc3ccccc32)c1C#N` (centres undefined), the inhibition was 15.2% (inactive). For `CCOC(=O)NC(Nc1sc2c(c1C(N)=O)CCCC2)(C(=O)OCC)C(F)(F)F` (centres undefined) the value was 2.5% (inactive). For `CC(C)c1cc(NCCN2CCOCC2)n2c(nc3ccccc32)c1C#N`, the inhibition was 14.6% (inactive).

On to `O=P(Cc1nnco1)(c1ccccc1)c1ccccc1`, for which the inhibition was 1% (inactive).

Regarding `CC(=O)Oc1ccccc1C1OCCN1C(C)=O` (centres undefined), the inhibition is -17.2% (inactive). For `Cc1ccc2nc(C(F)(F)F)c(C#N)c(N)c2c1` the value was 11.8% (inactive).

Take `C/C(NC(=O)c1ccccc1F)=C1\C(=O)C[C@@H]2[C@H]1C2(C)C`: the inhibition is -12.7% (inactive). As for `Cc1ccc(S(=O)(=O)NC(=O)NCc2ccc3c(c2)OCO3)cc1`, the figure is 7.5% (inactive). As for `CCN=C1SC(C(=O)Nc2ccc(Cl)c(Cl)c2)CC(=O)N1CC` (centres undefined), the figure is -3.4% (inactive); as for `O=C(OCCN1CCOCC1)c1ccc(OCCN2CCOCC2)cc1`, -3.3% (inactive); as for `Cn1c(/C(C#N)=C/Nc2ccccn2)nc2ccccc21`, -8.5% (inactive).
